Screening data as filed in PubChem.
KDM4E inh = JMJD2E (human) inhibition. JMJD2E catalytic domain, FDH-coupled NADH fluorescence (FDH is formaldehyde dehydrogenase). hit rate 1.6% among 230,000. Potency, µM (top dose mostly 57.1 µM), actives largely listed as inhibitors. AID 2147; active = well fitted inhibition curve with a large enough effect, not every such curve was filed as active; inconclusive = small, poorly fitted or top-dose-only effect, or another doubt; inactive = no such curve, though single readings can be large or run the other way; note: nearly all actives have a fitted effect of over 50% in size
Target sequence (B2RXH2 1-337 limits assumed): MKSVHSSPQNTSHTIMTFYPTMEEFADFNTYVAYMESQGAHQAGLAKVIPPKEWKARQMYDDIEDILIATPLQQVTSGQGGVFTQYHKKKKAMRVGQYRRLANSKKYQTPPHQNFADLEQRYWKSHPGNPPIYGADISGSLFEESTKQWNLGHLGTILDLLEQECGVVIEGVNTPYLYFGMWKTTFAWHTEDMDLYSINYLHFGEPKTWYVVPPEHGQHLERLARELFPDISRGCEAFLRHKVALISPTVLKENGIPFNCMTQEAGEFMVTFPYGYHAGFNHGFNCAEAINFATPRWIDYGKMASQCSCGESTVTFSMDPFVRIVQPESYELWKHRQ
NPSR antagonist = antagonists of human neuropeptide S receptor cAMP signaling. CHO-NPSR cells, cAMP TR-FRET, antagonist mode. Potency, µM (highest dose often 38.3 µM), usual class: inhibitors. hit rate 1% among 220,000; note: nearly all actives have a fitted effect of over 50% in size
IMPase Li cell = IMPase inhibition in cells with lithium potentiation. CHO-M1 cells, IP1 TR-FRET (IP-One), carbachol + lithium. Potency, µM (highest dose often 59.4 µM), actives largely listed as inhibitors. AID 1457. hit rate 0.35% among 210,000;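 note: IP1 builds up when IMPase is blocked and the TR-FRET signal falls; nearly all actives have a fitted effect of over 50% in size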
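Readout is a homogeneous TR-FRET IP1 immunoassay (Ex 320, Em 665 and 620), where raised cytosolic IP1 lowers signal. Cells were CHO-M1 treated 30 min at 37C with test compounds plus a little lithium; AC50 values came from Hill-equation fitting.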
Sfp PPTase inh = blocks B. subtilis Sfp PPTase activity | Q9F4F7 | Biochemical Sfp PPTase activity, qHTS | Potency, µM, most hits filed as inhibitors | hit rate 3.5% among 310,000;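 note: the enzyme is Sfp with the accession as filed and its product quenches rhodamine fluorescence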
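Buffer: 50 mM Hepes-Na pH 7.6, 10 mM MgCl2, 0.01% Nonidet P-40, 0.01% BSA. Enzyme 15 nM, pre-exposed to compound 15 min; substrates then added and fluorescence change tracked over 30 min.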
GCN5L2 inh = GCN5L2 (KAT2A) acetyltransferase inhibition; GCN5L2 HAT assay, ThioGlo1 CoA-SH fluorescence; Potency, µM (titrated, usually from 58.9 µM), most hits filed as inhibitors; hit rate 0.21% among 390,000; AID 504327
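qHTS, 1536-well. 20nM enzyme, pH 7.5 HEPES/EDTA/Tween-20 buffer; 15 min compound preinc., RT. Start: 75uM H3(1-25), 70uM AcCoA, 50uM ThioGlo1. Read Ex340/Em540 at t=0 (autofluorescence flag) and t=20 min.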
Epigenetic reg = derepresses silenced GFP reporter in murine cells. murine LDR cells, GFP reporter derepression, 30 h. Potency, µM (top dose mostly 53.9 µM), actives largely listed as activators. hit rate 0.2% among 280,000. AID 1865; note: nearly all actives have a fitted effect of over 60% in size
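Derepression of a silenced CMV-GFP reporter in murine LDR cells is scored by enumerating GFP-positive cells with a laser-scanning microplate cytometer after 30 hours of treatment at 37 C.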
Sfp inh conf = confirmation of Bacillus subtilis Sfp PPTase inhibitors; shares compounds with Sfp PPTase inh; Sfp PPTase enzymatic assay, qHTS titration; Potency, µM (top dose mostly 114 µM), most hits filed as inhibitors; hit rate 79% among 380; AID 2701
Target sequence (Q9F4F7 whole entry, looked up): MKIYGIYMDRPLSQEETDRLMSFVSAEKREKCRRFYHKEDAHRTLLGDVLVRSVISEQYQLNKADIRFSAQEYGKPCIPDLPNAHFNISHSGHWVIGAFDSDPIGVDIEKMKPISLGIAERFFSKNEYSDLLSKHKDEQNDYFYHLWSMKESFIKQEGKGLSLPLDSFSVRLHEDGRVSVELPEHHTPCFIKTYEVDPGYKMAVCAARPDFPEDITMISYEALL
Sfp PPTase gel = Blocks Sfp PPTase activity, gel read-out. hit rate 20% among 210. Potency, µM, hits mostly inhibitors. shares compounds with Sfp PPTase inh. purified Sfp, gel-based phosphopantetheinylation read-out. AID 2707;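 active = potency below 100 µM; inconclusive = dose-dependent response but potency above 100 µM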;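 note: potency is an IC50 for inhibitors of Sfp transfer activity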
Large screens that a line does not name were inactive (follow-up assays come after a bar, where shown); ! = a repeat was not active. This is a sample that favours compounds with a hit; in the whole collection about 3.6% have one here. Unless noted, calls come from the whole dose curve; as a rule, active = well fitted curve in the direction sought with a large enough effect; inconclusive = small, poorly fitted or top-dose-only effect, or another doubt; inactive = no such curve, though single readings can be large; an effect the other way counts as inactive or inconclusive.

CC[C@@H]1Cn2c(c3nc(-c4cc(Cl)cc(Cl)c4Cl)nc-3n(C)c2=O)N1	GCN5L2 inh inconclusive (no result: KDM4E inh, NPSR antagonist)
CCC(C)c1cc([N+](=O)[O-])cc([N+](=O)[O-])c1OC(C)=O (centres undefined)	none (no result: KDM4E inh, NPSR antagonist, IMPase Li cell, Epigenetic reg)
O=C(COC(=O)c1cncc(Br)c1)NCc1ccco1	Sfp PPTase inh 13µM | Sfp inh conf 47µM | Sfp PPTase gel inactive
OC(CN1CCNCC1)Cn1c2ccc(Br)cc2c2cc(Br)ccc21 (centres undefined)	Sfp PPTase inh 35µM (no result: NPSR antagonist, GCN5L2 inh) | Sfp inh conf inactive | Sfp PPTase gel inactive
O=C1ON=C(c2ccc(Cl)c([N+](=O)[O-])c2)/C1=C/c1cccc([N+](=O)[O-])c1O	none (no result: KDM4E inh, NPSR antagonist, IMPase Li cell, Sfp PPTase inh, Epigenetic reg)
COc1ccc(C2=Nn3c(nnc3-c3ccc(OC)c(OC)c3)SC2)cc1	none (no result: KDM4E inh, NPSR antagonist, IMPase Li cell, GCN5L2 inh, Epigenetic reg)
COC(=O)CSc1nsc(SCC(=O)OC)c1C#N	none
COc1ccc(CNC(=O)C2CCN(C(=O)c3ccc(-n4ccc5ccccc54)s3)CC2)cc1	none (no result: KDM4E inh, NPSR antagonist, IMPase Li cell, Sfp PPTase inh)
O=C(CSc1ccc(-c2ccco2)nn1)c1ccccc1	KDM4E inh inconclusive, Sfp PPTase inh 3.2µM | Sfp inh conf 9.4µM
CCOC(=O)c1cc(-c2ccccc2)sc1NC(=O)c1ccc(OC)cc1	Sfp PPTase inh 14µM | Sfp inh conf 8.3µM
CCc1c(C)sc(NC(=O)C2CCCCC2C(=O)O)c1C(N)=O (centres undefined)	KDM4E inh inconclusive, Sfp PPTase inh 4.5µM | Sfp inh conf 11µM
COC(=O)Nc1sc2c(c1C(N)=O)CCC(C)C2 (centres undefined)	Sfp PPTase inh 3.5µM | Sfp inh conf 15µM
COc1ccccc1CNC(=O)Nc1cccs1	Sfp PPTase inh 4µM | Sfp inh conf 24µM
CSCC[C@H](NC(=O)[C@H](CC(C)C)NC(=O)CNC(=O)[C@H](Cc1ccc(O)cc1)NC(=O)[C@H](Cc1ccccc1)NC(=O)[C@H](CCC(N)=O)NC(=O)[C@H](CCC(N)=O)NC(=O)[C@@H]1CCCN1C(=O)[C@H](CCCCN)NC(=O)[C@@H]1CCCN1C(=O)[C@@H](N)CCCN=C(N)N)C(N)=O	none (no result: KDM4E inh, NPSR antagonist, IMPase Li cell, Epigenetic reg)
COc1ccc(C2=NS(=O)(=O)N(C)C(C(=O)N3CCOCC3)=C2)cc1	none (no result: KDM4E inh, NPSR antagonist, IMPase Li cell, Epigenetic reg)
COC(=O)c1sc(NC(=O)c2cc(-c3ccccc3)nc3ccccc23)c(C#N)c1C	Sfp PPTase inh 0.63µM, GCN5L2 inh inconclusive | Sfp inh conf 8.3µM
Cc1ccc(Cl)cc1	none (no result: KDM4E inh, NPSR antagonist, Sfp PPTase inh, GCN5L2 inh, Epigenetic reg)
Nc1c(C(=O)NC2CC2)sc2nc3c(c(-c4ccco4)c12)CC/C3=C/c1ccco1	KDM4E inh inconclusive, Sfp PPTase inh 5µM, GCN5L2 inh inconclusive, Epigenetic reg inconclusive | Sfp inh conf 8.3µM
COc1ccc(-c2nc3cnc(OC)nc3n(C)c2=O)cc1	none (no result: KDM4E inh, NPSR antagonist, Epigenetic reg)
Cn1cccc1/C=C(/C#N)C(N)=S	none
O=C(O)c1ccnc(SCC(=O)c2ccccc2)c1	Sfp PPTase inh 3.5µM | Sfp inh conf 53µM
Nc1cc(-c2ccncc2)c[nH]c1=O	KDM4E inh 1.1µM, Sfp PPTase inh 6.3µM! | Sfp inh conf 13µM | Sfp PPTase gel inconclusive
CCC1=C[C@@H]2CN(C1)Cc1c([nH]c3ccccc13)[C@@](C(=O)OC)(c1cc3c(cc1OC)N(C)[C@H]1[C@@](O)(C(=O)OC)[C@H](OC(C)=O)[C@]4(CC)C=CCN5CC[C@]31[C@@H]54)C2	Sfp PPTase inh 14µM (no result: KDM4E inh, NPSR antagonist, IMPase Li cell, Epigenetic reg) | Sfp inh conf inconclusive | Sfp PPTase gel 56µM
COc1ccccc1NS(=O)(=O)c1cc(NC(=O)c2sccc2C)ccc1N1CCCC1	KDM4E inh inconclusive, Sfp PPTase inh 2.8µM | Sfp inh conf 17µM
CN1CCc2cccc3c2[C@@H]1Cc1ccc(O)c(O)c1-3	KDM4E inh 32µM, Sfp PPTase inh 63µM | Sfp inh conf 59µM | Sfp PPTase gel 56µM
Nc1ccc(C(=O)n2c3ccccc3c3ccccc32)cc1	NPSR antagonist inconclusive, Sfp PPTase inh 45µM | Sfp inh conf inconclusive
Cc1ccc(CNC(=O)CSc2c(C(C)C)cnc3c2c(=O)n(C)c(=O)n3C)cc1	none (no result: KDM4E inh, NPSR antagonist, IMPase Li cell, Sfp PPTase inh)
